Experimental data as given in PubChem BioAssay AID1851 (National Center for Advancing Translational Sciences (NCATS), 2009).
Among all 16,000 compounds or so, about 5,100 (32%) were called active. Roughly 25% stayed inconclusive and do not appear here. The list shows a part of the results. Unmarked numbers belong to inactive results. Calls follow the shape of the dose curve; as a rule, active = well fitted curve in the direction sought with a large enough effect; inconclusive = small, poorly fitted or top-dose-only effect, or effect the other way; inactive = no such curve, though single readings can be large or run the other way.

What follows are molecules tested against Cytochrome P450 3A4 (Homo sapiens) (UniProt P08684) (assay: Cytochrome panel assay with activity outcomes). Settings: recombinant CYP, pro-luciferin dealkylation, luminescence, p450-cyp3a4; series mostly up to 57.1 µM.
% is scaled to controls: 0 for no effect and ±100 for the full control effect.

Cytochrome P450 3A4 (Homo sapiens), sequence (P08684 whole entry, looked up): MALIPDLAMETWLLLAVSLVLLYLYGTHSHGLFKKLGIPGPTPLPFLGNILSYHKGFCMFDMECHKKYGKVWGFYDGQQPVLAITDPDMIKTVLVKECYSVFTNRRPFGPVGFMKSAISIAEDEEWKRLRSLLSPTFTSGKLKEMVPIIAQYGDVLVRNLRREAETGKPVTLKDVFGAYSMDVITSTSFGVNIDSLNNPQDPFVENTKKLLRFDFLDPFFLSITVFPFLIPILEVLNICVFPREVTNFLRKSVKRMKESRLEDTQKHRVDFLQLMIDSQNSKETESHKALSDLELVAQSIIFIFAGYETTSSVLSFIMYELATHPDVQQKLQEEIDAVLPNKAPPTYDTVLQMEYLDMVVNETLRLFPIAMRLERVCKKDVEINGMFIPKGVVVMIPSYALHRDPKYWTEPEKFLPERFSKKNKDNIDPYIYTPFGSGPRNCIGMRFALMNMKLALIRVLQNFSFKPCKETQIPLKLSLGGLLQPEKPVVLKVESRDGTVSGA

SMILES | AC50 | activity, negative = inhibition
COc1ccc(CNc2ncnc3ccc(-c4ccc(N(C)C)cc4)cc23)c(OC)c1 | 3.98 µM (active) | 
c1ccc(Nc2nc(-c3cccnc3)nc3ccccc23)cc1 | 12.6 µM (active) | 
CC(C)Cn1c(N)c(C(=O)CSc2ccc3c(c2)OCCO3)c(=O)n(C)c1=O | 3.98 µM (active) | 
COc1cccc(Cn2c(=O)cnc3cnc(Nc4cccc(OC)c4)nc32)c1 | 2 µM (active) | 
Cc1cc(=O)c2c(O)c(O)ccc2o1 | inactive | 
O=C(Nc1cccc(F)c1)N1CCCC2(CCN(C(=O)c3cnccn3)CC2)C1 | 12.6 µM (active) | 
CC(=O)OC[C@@H]1O[C@@H](O/N=C2/C[C@@H](O)[C@@H](O)[C@@H]3[C@@H]4C(=O)N(Cc5ccccc5)C(=O)[C@H]4CC[C@H]23)[C@H](OC(C)=O)[C@H](OC(C)=O)[C@@H]1OC(C)=O |  | -25% [at 11.4 µM]
COc1ncc2nc(-c3ccc(Cl)cc3)c(=O)n(C)c2n1 | 25.1 µM (active) | 
COCCn1c(Cc2ccccc2)nnc1SCc1nc2ccccc2c(=O)[nH]1 | 3.16 µM (active) | 
COCC(=O)N1CCC2(CC1)CCN(C(=O)Nc1ccc(OC)cc1)CC2 | inactive | 
CCOc1cc(CNc2ccc(OC)cc2)cc(Br)c1OCC(=O)NC(C)(C)C | 15.8 µM (active) | 
CC12CCC(C(=O)Nc3ncc([N+](=O)[O-])s3)(OC1=O)C2(C)C (stereo not given) | 15.8 µM (active) | 
O=C(O)Cc1cc(I)c(Oc2ccc(O)c(I)c2)c(I)c1 | inactive | 
Cc1cc(C)c(C(N)=O)c(NC(=O)Nc2ccccc2)n1 | inactive | 
CO[C@H]1COC(=O)C/C=C\[C@H](C)[C@@H](NS(=O)(=O)c2ccc(C)cc2)COC(=O)C/C=C\[C@@H]1C | 3.16 µM (active) | 
COc1ccc(S(=O)(=O)N2CC3C4C=CC(C4)C3C2)cc1 (stereo not given) | 14.1 µM (active) | 
NCCSc1nc2ccccc2s1 | 3.16 µM (active) | 
Cc1ccc(C(=O)NC(=S)Nc2ccc3c(c2)OCCO3)c(C)c1 | 28.2 µM (active) | 
COc1ncc2nc(CCc3ccccc3)c(=O)n(CCc3ccccc3)c2n1 | 3.16 µM (active) | 
O=C(NC1CCCCC1)C(Cc1ccccc1)N1C(=O)C2C3CCC(C3)C2C1=O (stereo not given) | 8.91 µM (active) | 

SMILES | AC50 | activity, negative = inhibition
COc1cccc(C(=O)NNC2=CC(=O)CC(C)(C)C2)c1 |  | 3.39% [at 2.29 µM]
CN(C)CC/C=C1\c2ccccc2COc2ccccc21 | inactive | 
CN(C)CCO[C@](C)(c1ccccc1)c1ccccn1 | inactive | 
COc1cccc(N=Cc2c[nH][nH]c2=O)c1 | 14.1 µM (active) | 
CCC(=O)Nc1nnc(C(C)(C)C)s1 | inactive | 
Cn1c(=O)c2c(n(Cc3ccccc3)c1=O)NC(=O)C2CC(=O)NCc1cccc(Cl)c1 (stereo not given) | 6.31 µM (active) | 
CCCNC(=O)OC[C@@H]1O[C@H](CCO/N=C(\C)CCC(=O)OC[C@@H]2O[C@H](c3ccccc3)C=C[C@@H]2Oc2ccc(OC)cc2)C=C[C@@H]1Oc1ccc(OC)cc1 | 5.01 µM (active) | 
Cc1ccc(Cl)cc1N1CCN(S(=O)(=O)c2ccc3c(c2)OCCO3)CC1 | inactive | 
O=C(Cc1csc(Nc2nc(=S)[nH]c3ccccc23)n1)NCc1cccc(Cl)c1 | 1.78 µM (active) | 
CCOC(=O)N1CCN(C(=O)c2ccc(NC(C)=O)cc2)CC1 |  | -1.46% [at 2.29 µM]
CC(C)NNC(=O)c1ccncc1 | inactive | 
CC1CCN(C(NC(=O)c2ccco2)C(=O)c2ccccc2)CC1 (stereo not given) | inactive | 
COC(=O)c1nnn(Cc2ccccc2)c1N | inactive | 
CC(C)n1nnnc1SCC(=O)NCCc1ccccc1 | 14.1 µM (active) | 
Cc1ccccc1Cn1cc(NC(=O)CSc2nc3c(c(C(F)(F)F)n2)CCc2ccccc2-3)cn1 | 5.01 µM (active) | 
CN(Cc1cccc2ccccc12)Cc1cccc2ccccc12 |  | -53.9% [at 11.4 µM]
c1ccc(-c2ccc(N3CCCC4(CCNCC4)C3)cc2)cc1 | 12.6 µM (active) | 
COc1ccccc1C(=O)NCCn1cc(SCC(=O)Nc2nnc(C)s2)c2ccccc21 | 6.31 µM (active) | 
CSc1nc(N)c2ncn([C@H]3O[C@H](COP(=O)(O)OP(=O)(O)O)[C@@H](O)[C@@H]3O)c2n1 | inactive | 
Cc1cccc(NC(=O)C2CCN(S(=O)(=O)c3cccc4nsnc34)CC2)n1 | inactive | 

SMILES | AC50 | activity, negative = inhibition
CCC(=O)c1ccc(OCC(O)CN(CCc2ccccc2)Cc2ccccc2)cc1 (stereo not given) | inactive | 
CCN(c1ccccc1)c1cc(NC)[n+](C)c(C)n1 | inactive | 
Cc1noc(C)c1-c1nccc(NCc2ccccc2)n1 | 5.01 µM (active) | 
Cc1cnc(CNc2ccnc(-c3cccc(NS(C)(=O)=O)c3)n2)cn1 | 15.8 µM (active) | 
COc1ccc(-c2ccc(N)[n+](CCCC(=O)O)n2)cc1 | inactive | 
Nc1nnc(CC(=O)N/N=C/c2cccc([N+](=O)[O-])c2)s1 | 28.2 µM (active) | 
NC(=NCc1ccccc1)NC(=O)c1nc(Cl)c(N)nc1N | inactive | 
CCCc1nnc(NC(=O)c2cccs2)s1 | inactive | 
O=C(CNC(=O)c1ccco1)OCc1c(F)cccc1Cl |  | -10.2% [at 2.29 µM]
COC(=O)c1ccccc1Oc1c(F)c(F)nc(N2CCOCC2)c1F | inactive | 
COc1cc(C2C(C(=O)c3ccc(C)o3)=C(O)C(=O)N2CCc2ccccc2)ccc1O (stereo not given) | inactive | 
c1ccc2c(CN3CCN(Cc4c[nH]c5ccccc45)CC3)c[nH]c2c1 |  | -20.1% [at 11.4 µM]
COc1ccc(C(=O)N2CCC3(CC2)CN(C(=O)Nc2ccccc2)C3)cc1 | inactive | 
Cc1ccccc1-c1ccc2ncnc(-n3ccnc3)c2c1 | 0.501 µM (active) | 
O=c1[nH]c(=O)c2nc3ccccc3nc2[nH]1 | inactive | 
CSC(N)=NCCC[C@@H](N)C(=O)O | inactive | 
CC(C)(C)n1ncc2c(=O)n(CC(=O)NCc3ccccc3Cl)cnc21 |  | -27.1% [at 11.4 µM]
Cn1c(Sc2ccc(-c3cccnc3)n2C)ccc1-c1cccnc1 | 0.631 µM (active) | 
CCON=C1C(C)(C)C(C)(C)C(C)(C)C1(C)C |  | -9.31% [at 11.4 µM]
COc1ccc(/C=N/NC(N)=S)cc1OC(=O)c1cccc2ccccc12 | 2.24 µM (active) | 
